Results filed as inconclusive are left out. Where a call stands in place of a potency, no number is given. Activity calls are given as the source filed them. The call rests on the fitted dose curve; in most records, active means well fitted inhibition curve with a large enough effect; inconclusive means small, poorly fitted or top-dose-only effect; inactive means flat fitted curve, though single readings scatter.
Assay: qHTS to identify inhibitors of the type 1 interferon - major histocompatibility complex class I in skeletal muscle: primary screen against the NCATS LOPAC collection (AID 1347405);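 further: lytic HiBiT luminescence reporting HLA-B protein level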
Settings: iHSKM muscle cells, IFN-b-induced MHC-I HiBiT luminescence, 24 h; series mostly up to 45.9 µM
Outline: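 After 24 h at 37 C with compounds (7-point, 1:4.3 dilutions, 46 uM top final) plus 4 ng/ml IFN-beta, luminescence from lytic HiBiT detection was measured. HLA-B*08:01 in C25cl48 myoblasts carried an endogenous C-terminal HiBiT tag; medium lacked dexamethasone.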
Potency means the concentration at half of the fitted maximal effect.

Row | SMILES | Potency
1 | O=C(CCCN1CCC(O)(c2ccc(Cl)cc2)CC1)c1ccc(F)cc1 | inactive
2 | Cc1cn([C@H]2C=C[C@@H](CO)O2)c(=O)[nH]c1=O | inactive
3 | CCOC(=O)Nc1ccc(NCc2ccc(F)cc2)nc1N | inactive
4 | Clc1ccc2nsnc2c1NC1=NCCN1 | inactive
5 | O=C(c1ccc(F)cc1)C1CCN(CCn2c(=O)[nH]c3ccccc3c2=O)CC1 | inactive
6 | CC[C@@]1(O)C(=O)OCc2c1cc1n(c2=O)Cc2cc3c(CN(C)C)c(O)ccc3nc2-1 | 3.55 µM (active)
7 | CN(C)CCCN1c2ccccc2CCc2ccc(Cl)cc21 | inactive
8 | C[C@](N)(Cc1ccc(O)c(O)c1)C(=O)O | inactive
9 | CC[N+](CC)(CC)CCOc1cccc(OCC[N+](CC)(CC)CC)c1OCC[N+](CC)(CC)CC | inactive
10 | NC(=O)NO | inactive
11 | Clc1ccc2c(c1)C(N1CCNCC1)=Nc1ccccc1O2 | inactive
12 | CC(CCc1ccc(O)cc1)NCCc1ccc(O)c(O)c1 (stereo not drawn) | inactive
13 | OCCN(CCO)c1nc(N2CCCCC2)c2nc(N(CCO)CCO)nc(N3CCCCC3)c2n1 | inactive
14 | COc1cc2nc(N(C)CCCNC(=O)C3CCCO3)nc(N)c2cc1OC (stereo not drawn) | inactive
15 | COc1ccc(C2CNC(=O)C2)cc1OC1CCCC1 (stereo not drawn) | inactive
16 | CN(Cc1cnc2nc(N)nc(N)c2n1)c1ccc(C(=O)N[C@@H](CCC(=O)O)C(=O)O)cc1 | inactive
17 | Nc1nc2c(ncn2COC(CO)CO)c(=O)[nH]1 | inactive

Row | SMILES | Potency
18 | O=c1[nH]cc(F)c(=O)[nH]1 | inactive
19 | Clc1ccc(C(c2ccccc2Cl)C(Cl)Cl)cc1 (stereo not drawn) | inactive
20 | NC(=O)OCC(COC(N)=O)c1ccccc1 | inactive
21 | Nc1ccn([C@H]2CC[C@@H](CO)O2)c(=O)n1 | inactive
22 | Nc1c2c(nc3ccccc13)CCCC2 | inactive
23 | CN1CCN(CCCN2c3ccccc3Sc3ccc(Cl)cc32)CC1 | inactive
24 | CN1CCN2c3ccccc3Cc3ccccc3C2C1 (stereo not drawn) | inactive
25 | CC(C)(C)C(=O)Oc1ccc(S(=O)(=O)Nc2ccccc2C(=O)NCC(=O)O)cc1 | inactive
26 | CC1COc2c(N3CCN(C)CC3)c(F)cc3c(=O)c(C(=O)O)cn1c23 (stereo not drawn) | inactive
27 | C[C@H]1c2cccc(O)c2C(O)=C2C(=O)[C@]3(O)C(O)=C(C(N)=O)C(=O)[C@@H](N(C)C)[C@@H]3[C@@H](O)[C@@H]21 | inactive
28 | COc1ccccc1OCCNCC(O)COc1cccc2[nH]c3ccccc3c12 (stereo not drawn) | inactive
29 | CCOC(=O)c1ncn2c1CN(C)C(=O)c1cc(F)ccc1-2 | inactive
30 | O=C1c2c(O)ccc(O)c2C(=O)c2c(NCCNCCO)ccc(NCCNCCO)c21 | 2.24 µM (active)
31 | CCC1(C)CC(=O)NC1=O (stereo not drawn) | inactive
32 | Cc1ccc(C(=O)Nc2ccc(S(=O)(=O)O)c3cc(S(=O)(=O)O)cc(S(=O)(=O)O)c23)cc1NC(=O)c1cccc(NC(=O)Nc2cccc(C(=O)Nc3cc(C(=O)Nc4ccc(S(=O)(=O)O)c5cc(S(=O)(=O)O)cc(S(=O)(=O)O)c45)ccc3C)c2)c1 | inactive
33 | Nc1nnc(-c2cccc(Cl)c2Cl)c(N)n1 | inactive
34 | CCc1cccc2c3c([nH]c12)C(CC)(CC(=O)O)OCC3 (stereo not drawn) | inactive

Assay: qHTS to identify inhibitors of the type 1 interferon - major histocompatibility complex class I in skeletal muscle: primary screen against the NCATS Pharmaceutical Collection (AID 1347407);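 further: luminescence of HiBiT knocked into endogenous HLA-B as interferon-induced MHC class I level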
Settings: human skeletal muscle cells, IFN-b-induced MHC-I HiBiT luminescence, 24 h; series mostly up to 45.9 µM
Outline: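 Luminescence from HiBiT-tagged endogenous HLA-B*08:01 served as the read-out of IFN-beta-induced MHC class I in CRISPR-engineered C25cl48 myoblasts. Cells received 4 ng/ml IFN-beta plus compound (high final 46 uM, […]) for 24 h.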

Row | SMILES | Potency
35 | O=C(CCCN1CCC(O)(c2ccc(Cl)cc2)CC1)c1ccc(F)cc1 | inactive
36 | Cc1cn([C@H]2C=C[C@@H](CO)O2)c(=O)[nH]c1=O | inactive
37 | CCOC(=O)Nc1ccc(NCc2ccc(F)cc2)nc1N | inactive
38 | Clc1ccc2nsnc2c1NC1=NCCN1 | inactive
39 | O=C(c1ccc(F)cc1)C1CCN(CCn2c(=O)[nH]c3ccccc3c2=O)CC1 | inactive
40 | CC[C@@]1(O)C(=O)OCc2c1cc1n(c2=O)Cc2cc3c(CN(C)C)c(O)ccc3nc2-1 | 10.5 µM (active)
41 | CN(C)CCCN1c2ccccc2CCc2ccc(Cl)cc21 | inactive
42 | C[C@](N)(Cc1ccc(O)c(O)c1)C(=O)O | inactive
43 | CC[N+](CC)(CC)CCOc1cccc(OCC[N+](CC)(CC)CC)c1OCC[N+](CC)(CC)CC | inactive
44 | NC(=O)NO | inactive
45 | Clc1ccc2c(c1)C(N1CCNCC1)=Nc1ccccc1O2 | inactive
46 | CC(CCc1ccc(O)cc1)NCCc1ccc(O)c(O)c1 (stereo not drawn) | inactive
47 | OCCN(CCO)c1nc(N2CCCCC2)c2nc(N(CCO)CCO)nc(N3CCCCC3)c2n1 | inactive
48 | COc1cc2nc(N(C)CCCNC(=O)C3CCCO3)nc(N)c2cc1OC (stereo not drawn) | inactive
49 | COc1ccc(C2CNC(=O)C2)cc1OC1CCCC1 (stereo not drawn) | inactive
50 | CN(Cc1cnc2nc(N)nc(N)c2n1)c1ccc(C(=O)N[C@@H](CCC(=O)O)C(=O)O)cc1 | inactive
51 | Nc1nc2c(ncn2COC(CO)CO)c(=O)[nH]1 | inactive

Row | SMILES | Potency
52 | O=c1[nH]cc(F)c(=O)[nH]1 | inactive
53 | Clc1ccc(C(c2ccccc2Cl)C(Cl)Cl)cc1 (stereo not drawn) | inactive
54 | NC(=O)OCC(COC(N)=O)c1ccccc1 | inactive
55 | Nc1ccn([C@H]2CC[C@@H](CO)O2)c(=O)n1 | inactive
56 | Nc1c2c(nc3ccccc13)CCCC2 | inactive
57 | CN1CCN(CCCN2c3ccccc3Sc3ccc(Cl)cc32)CC1 | inactive
58 | CN1CCN2c3ccccc3Cc3ccccc3C2C1 (stereo not drawn) | inactive
59 | CC(C)(C)C(=O)Oc1ccc(S(=O)(=O)Nc2ccccc2C(=O)NCC(=O)O)cc1 | inactive
60 | CC1COc2c(N3CCN(C)CC3)c(F)cc3c(=O)c(C(=O)O)cn1c23 (stereo not drawn) | inactive
61 | C[C@H]1c2cccc(O)c2C(O)=C2C(=O)[C@]3(O)C(O)=C(C(N)=O)C(=O)[C@@H](N(C)C)[C@@H]3[C@@H](O)[C@@H]21 | inactive
62 | COc1ccccc1OCCNCC(O)COc1cccc2[nH]c3ccccc3c12 (stereo not drawn) | inactive
63 | CCOC(=O)c1ncn2c1CN(C)C(=O)c1cc(F)ccc1-2 | inactive
64 | O=C1c2c(O)ccc(O)c2C(=O)c2c(NCCNCCO)ccc(NCCNCCO)c21 | 11.8 µM (active)
65 | CCC1(C)CC(=O)NC1=O (stereo not drawn) | inactive
66 | Cc1ccc(C(=O)Nc2ccc(S(=O)(=O)O)c3cc(S(=O)(=O)O)cc(S(=O)(=O)O)c23)cc1NC(=O)c1cccc(NC(=O)Nc2cccc(C(=O)Nc3cc(C(=O)Nc4ccc(S(=O)(=O)O)c5cc(S(=O)(=O)O)cc(S(=O)(=O)O)c45)ccc3C)c2)c1 | inactive
67 | Nc1nnc(-c2cccc(Cl)c2Cl)c(N)n1 | inactive
68 | CCc1cccc2c3c([nH]c12)C(CC)(CC(=O)O)OCC3 (stereo not drawn) | inactive

Reference: PubChem BioAssay (NCATS)
